Here are results for seven molecules from PubChem BioAssay (EPA / NIEHS).

Molecules are shown by their SMILES. Active and inactive are the calls of the source. Rule for the calls: active = hit-call score of the fitted dose curve at least 0.9, where 1 is the maximum; inactive = score below 0.9.

Read-out in assay [1]: Thrombomodulin, THBD (gene 7056)
The assay is described as follows: BSK_CASM3C_Thrombomodulin: BioMAP Diversity Plus: CASM3C Assay for Thrombomodulin Biomarker Activity (AID 2283051).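 Note: thrombomodulin protein level measured by ELISA 24 h after dosing.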 The following applies: primary human coronary artery smooth muscle cells; actives raise or lower the signal.

Read-out in assay [2]: Tissue Factor, F3 (gene 2152)
Briefly: BSK_CASM3C_TissueFactor: BioMAP Diversity Plus: CASM3C Assay for Tissue Factor Biomarker Activity (AID 2283052).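 Note: cell surface tissue factor protein level read by ELISA.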 The following applies: primary human coronary artery smooth muscle cells; actives raise or lower the signal.

Read-out in assay [3]: Interferon-gamma inducible Protein 10 (IP10), CXCL10 (gene 3627)
Briefly: BSK_hDFCGF_IP10: BioMAP Diversity Plus: hDFCGF Assay for Interferon-gamma inducible Protein 10 (IP10) Biomarker Activity (AID 2283053). The following applies: primary human foreskin fibroblasts; actives raise or lower the signal. In short, it runs like this:
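Primary human foreskin fibroblasts exposed to chemicals for 24 h. IP-10 measured by ELISA; changes fitted bidirectionally against DMSO baseline.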

Read-out in assay [4]: Urokinase-type plasminogen activator receptor (uPAR), PLAUR (gene 5329)
The assay is described as follows: BSK_CASM3C_uPAR: BioMAP Diversity Plus: CASM3C Assay for Urokinase-type plasminogen activator receptor (uPAR) Biomarker Activity (AID 2283054).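 Note: cell-surface uPAR protein level quantified by ELISA.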 Conditions: primary human coronary artery smooth muscle cells; actives raise or lower the signal.

Read-out in assay [5]: Vascular cell adhesion molecule 1 (VCAM1), VCAM1 (gene 7412)
The assay is described as follows: BSK_CASM3C_VCAM1: BioMAP Diversity Plus: CASM3C Assay for Vascular cell adhesion molecule 1 (VCAM1) Biomarker Activity (AID 2283055).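 Note: VCAM-1 protein level quantified by ELISA on the cells.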 The following applies: primary human coronary artery smooth muscle cells; actives raise or lower the signal.

Read-out in assay [6]: Collagen III, COL3A1 (gene 1281)
Briefly: BSK_hDFCGF_CollagenIII: BioMAP Diversity Plus: hDFCGF Assay for Collagen III Biomarker Activity (AID 2283056). Conditions: primary human foreskin fibroblasts; actives raise or lower the signal. Summed up:
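hDFCGF primary human dermal fibroblasts; 24 h chemical exposure; collagen III by ELISA; bidirectional curve fit vs DMSO baseline (gain or loss of signal).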

Read-out in assay [7]: Epidermal growth factor receptor (EGFR), EGFR (gene 1956)
The assay is described as follows: BSK_hDFCGF_EGFR: BioMAP Diversity Plus: hDFCGF Assay for Epidermal growth factor receptor (EGFR) Biomarker Activity (AID 2283057). The following applies: primary human foreskin fibroblasts; actives raise or lower the signal. Summed up:
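Primary human foreskin fibroblasts (hDFCGF system), sampled 24 h after dosing; EGFR quantified by ELISA. Bidirectional fit relative to DMSO baseline; SRB total-protein staining in parallel cultures for cytotoxicity.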

Read-out in assay [8]: Interleukin-8 (IL8), CXCL8 (gene 3576)
Briefly: BSK_hDFCGF_IL8: BioMAP Diversity Plus: hDFCGF Assay for Interleukin-8 (IL8) Biomarker Activity (AID 2283058). Conditions: primary human foreskin fibroblasts; actives raise or lower the signal. Summed up: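 ELISA read-out of IL-8 from primary human foreskin fibroblast cultures taken 24 h after dosing; values are bidirectional fits relative to DMSO vehicle.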

The nature of assay [9]: BSK_hDFCGF_Proliferation: Cell Proliferation Assessment in the BioMAP Diversity Plus: hDFCGF Assay (AID 2283059).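 Note: curves fitted for both rise and fall of signal versus DMSO baseline.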 Conditions: primary human foreskin fibroblasts. Summed up: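 This proliferation readout used SRB total-protein staining of human foreskin fibroblasts […], normalized to DMSO with bidirectional curve fitting.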
Read-out in assay [10]: Macrophage colony-stimulating factor (MCSF), CSF1 (gene 1435)
The assay is described as follows: BSK_hDFCGF_MCSF: BioMAP Diversity Plus: hDFCGF Assay for Macrophage colony-stimulating factor (MCSF) Biomarker Activity (AID 2283060). Conditions: primary human foreskin fibroblasts; actives raise or lower the signal. Summed up:
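ELISA read-out of M-CSF in human dermal foreskin fibroblast cultures, 24 h after chemical dosing; gain or loss of signal fitted bidirectionally relative to DMSO baseline.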

A short description of assay [11]: BSK_hDFCGF_SRB: Viability Assessment in the BioMAP Diversity Plus: hDFCGF Assay (AID 2283061).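 Note: cells exposed to compound for 24 h before the read.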 Conditions: primary human foreskin fibroblasts. In short, it runs like this:
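Primary human foreskin fibroblasts; 24 h post-dose; fixed 10% TCA, stained 0.1% SRB, A560 read; total protein as overt cytotoxicity measure; curves fit bidirectionally vs DMSO control.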

Read-out in assay [12]: TIMP metallopeptidase inhibitor 1 (TIMP1), TIMP1 (gene 7076)
The assay is described as follows: BSK_hDFCGF_TIMP1: BioMAP Diversity Plus: hDFCGF Assay for TIMP metallopeptidase inhibitor 1 (TIMP1) Biomarker Activity (AID 2283062). Conditions: primary human foreskin fibroblasts; actives raise or lower the signal. Summed up: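 ELISA readout of TIMP-1 from human dermal foreskin fibroblast cultures 24 h post-dosing. Curves were fitted in both directions against DMSO baseline, with SRB total-protein staining in parallel cultures as a cytotoxicity check.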

Read-out in assay [13]: Monokine induced gamma interferon (MIG), CXCL9 (gene 4283)
Briefly: BSK_hDFCGF_MIG: BioMAP Diversity Plus: hDFCGF Assay for Monokine induced gamma interferon (MIG) Biomarker Activity (AID 2283063). Conditions: primary human foreskin fibroblasts; actives raise or lower the signal. In short, it runs like this: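 Fibroblasts (human foreskin, primary) dosed, 24 h, MIG by ELISA; fit bidirectional vs DMSO.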

Read-out in assay [14]: Matrix Metallopeptidase 1 (MMP1), MMP1 (gene 4312)
Briefly: BSK_hDFCGF_MMP1: BioMAP Diversity Plus: hDFCGF Assay for Matrix Metallopeptidase 1 (MMP1) Biomarker Activity (AID 2283064). The following applies: primary human foreskin fibroblasts; actives raise or lower the signal. In short, it runs like this: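 Primary human foreskin fibroblasts in the hDFCGF system were dosed with test chemical, and MMP1 was measured by ELISA 24 h later. Values come from bidirectional curve fitting against the DMSO baseline.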

Read-out in assay [15]: Vascular cell adhesion molecule 1 (VCAM1), VCAM1 (gene 7412)
Briefly: BSK_hDFCGF_VCAM1: BioMAP Diversity Plus: hDFCGF Assay for Vascular cell adhesion molecule 1 (VCAM1) Biomarker Activity (AID 2283065).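 For AC50: VCAM-1 protein level quantified by ELISA after 24 h chemical exposure.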 Conditions: primary human foreskin fibroblasts; actives raise or lower the signal. Summed up:
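ELISA read-out of VCAM-1 on human skin fibroblasts, 24 h post-dose; gain or loss of signal fitted bidirectionally against DMSO baseline.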

Read-out in assay [16]: Plasminogen activator inhibitor-1 (PAI1), SERPINE1 (gene 5054)
The assay is described as follows: BSK_hDFCGF_PAI1: BioMAP Diversity Plus: hDFCGF Assay for Plasminogen activator inhibitor-1 (PAI1) Biomarker Activity (AID 2283066). Conditions: primary human foreskin fibroblasts; actives raise or lower the signal. Summed up: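 Human foreskin fibroblast primary cells, 24 h chemical exposure; PAI-1 measured by ELISA. Bidirectional fitting relative to DMSO; parallel cultures stained with SRB for total protein to flag overt cytotoxicity.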

Read-out in assay [17]: Intercellular Adhesion Molecule 1 (ICAM1), ICAM1 (gene 3383)
Briefly: BSK_KF3CT_ICAM1: BioMAP Diversity Plus: KF3CT Assay for Intercellular Adhesion Molecule 1 (ICAM1) Biomarker Activity (AID 2283067). Conditions: primary human keratinocytes with fibroblasts; actives raise or lower the signal. In short, it runs like this: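 ELISA readout of ICAM-1; KF3CT human skin co-culture (keratinocytes + foreskin fibroblasts), 24 h post-dose; gain/loss fit vs DMSO baseline.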

Read-out in assay [18]: Interferon-gamma inducible Protein 10 (IP10), CXCL10 (gene 3627)
The assay is described as follows: BSK_KF3CT_IP10: BioMAP Diversity Plus: KF3CT Assay for Interferon-gamma inducible Protein 10 (IP10) Biomarker Activity (AID 2283068). Conditions: primary human keratinocytes with fibroblasts; actives raise or lower the signal. In short, it runs like this:
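Signal is secreted/surface IP-10 by ELISA in a human primary skin co-culture of keratinocytes and foreskin fibroblasts, taken 24 h post-dosing; DMSO served as negative control.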

A short description of assay [19]: BSK_KF3CT_SRB: Viability Assessment in the BioMAP Diversity Plus: KF3CT Assay (AID 2283069).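 Note: total protein by sulforhodamine B staining as a cytotoxicity measure; read 24 h after compound addition.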 Conditions: primary human keratinocytes with fibroblasts. Summed up: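 Human primary keratinocyte plus foreskin fibroblast co-culture exposed to chemicals for 24 h. Total protein measured by 0.1% sulforhodamine B staining after 10% TCA fixation, read at 560 nm; bidirectional fitting versus DMSO baseline.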

Read-out in assay [20]: Interleukin-1 alpha (IL1a), IL1A (gene 3552)
The assay is described as follows: BSK_KF3CT_IL1a: BioMAP Diversity Plus: KF3CT Assay for Interleukin-1 alpha (IL1a) Biomarker Activity (AID 2283070). Conditions: primary human keratinocytes with fibroblasts; actives raise or lower the signal. In short, it runs like this: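 Human keratinocyte plus foreskin fibroblast primary co-culture, sampled 24 h after chemical dosing. IL-1a measured by ELISA; responses fitted bidirectionally against DMSO baseline (negative control), so gain or loss of signal both count.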

For the molecule `C#CCN1C(=O)COc2cc(F)c(N3C(=O)C4=C(CCCC4)C3=O)cc21`, the result in assay [1], in [2], in [3], in [4], in assay [5] and in [6] was inactive. Further, the result in assay [7], in [8], in assay [9], in [10], in assay [11] and in assay [12] was inactive. The result in assay [13], in assay [14], in assay [15], in assay [16], in [17] and in assay [18] was inactive. Moreover, the result in assay [19] and in assay [20] was inactive.

`CC(C)(C)C(O)C(Oc1ccc(Cl)cc1)n1cncn1` (stereo not drawn): the outcome in assay [1], in assay [2], in assay [3], in assay [4], in assay [5] and in assay [6] was inactive. Moreover, the result in [7], in assay [8], in assay [10], in assay [11], in assay [12] and in assay [13] was inactive. Also, the result in [14], in [15], in [16], in [17], in assay [18] and in assay [19] was inactive. Also, the outcome in [20] was inactive.

Turning to `CCc1ccc(C(=O)NN(C(=O)c2cc(C)cc(C)c2)C(C)(C)C)cc1`, the outcome in [1], in assay [2], in [3], in assay [4], in assay [5] and in [6] was inactive. In addition, the outcome in assay [7], in [8], in [9], in [10], in assay [11] and in assay [12] was inactive. The result in assay [13], in [14], in assay [15], in [16], in assay [17] and in [18] was inactive. For the same molecule, the result in assay [19] and in [20] was inactive.

What is called AC50 is the concentration giving half of the maximal activity seen. On to `CCC(C)Nc1c([N+](=O)[O-])cc(C(C)(C)C)cc1[N+](=O)[O-]` (stereo not drawn), for which the result in assay [1], in assay [2], in [4], in [5], in [6] and in assay [8] was inactive. Besides, the outcome in assay [12], in [13], in [14], in assay [17], in assay [18] and in [19] was inactive. Also, the outcome in [20] was inactive. For the same molecule, the concentration at half-maximal activity (AC50) in assay [3] is 15300 nM (active); in assay [7], 33000 nM (active); in assay [9] it was 20000 nM (active); in assay [10], 21500 nM (active); in assay [11] it was 32900 nM (active); in assay [15], 15400 nM (active). Also, the AC50 in [16] was 5080 nM (active).

Turning to `[2H]C1([2H])[n+]2ccccc2-c2cccc[n+]2C1([2H])[2H]`, the result in assay [1], in assay [2], in assay [4], in assay [5], in assay [7] and in assay [8] was inactive. The result in assay [10], in [11], in assay [12], in assay [13], in assay [15] and in assay [16] was inactive. Also, the outcome in assay [17] and in assay [19] was inactive. In addition, the concentration at half-maximal activity (AC50) is 5270 nM (active) in [3]; 1160 nM (active) in [6]; 8950 nM (active) in [9]; 3170 nM (active) in assay [14]; 4430 nM (active) in assay [18]; 20000 nM (active) in assay [20].

With `Clc1ccccc1-c1nnc(-c2ccccc2Cl)nn1`, the result in assay [1], in assay [2], in [4], in assay [5], in assay [7] and in [8] was inactive. The outcome in assay [9], in assay [10], in assay [11], in assay [12], in assay [13] and in [14] was inactive. The result in assay [15], in assay [16], in [17], in [18] and in [19] was inactive. In addition, the AC50 in assay [3] is 14500 nM (active); in assay [6], 3000 nM (active); in [20], 2760 nM (active).

With `N#Cc1c(Cl)c(Cl)c(Cl)c(C#N)c1Cl`, the result in [1] and in [7] was inactive. The AC50 is 148 nM (active) in assay [3]; 5030 nM (active) in [4]; 1620 nM (active) in assay [5]; 148 nM (active) in [6]; 1100 nM (active) in assay [8]; 148 nM (active) in assay [9]. The concentration at half-maximal activity (AC50) in [10] is 1110 nM (active); in [11], 148 nM (active); in assay [12] it was 2580 nM (active); in [13], 148 nM (active); in [14], 986 nM (active); in [15] it was 1080 nM (active). Also, the AC50 in assay [16] is 615 nM (active); in assay [17], 786 nM (active); in assay [18], 585 nM (active); in assay [19], 1490 nM (active); in [20], 1500 nM (active).
